Results filed as inconclusive are left out. The source made the active and inactive calls. Calls come from the whole dose curve; as a rule, active = well fitted activation curve with a large enough effect; inconclusive = small, poorly fitted or top-dose-only effect; inactive = no such curve, though single readings can be large or run the other way.
Assay: qHTS assay for re-activators of p53 using a Luc reporter: Hit Validation with no p53 Expressed; note: 0% is about no effect
Conditions: p53-null cells, luciferase reporter counter-screen; series mostly up to 46.1 µM; activity change, positive = activation: at the top concentration
How it was run: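 Counter-screen of primary hits in a cell line not transfected with p53, in Opti-MEM with 10% FBS; compounds at several concentrations (10 mM stock, 1:5; top 46.1 µM in well), 24 h at 37 deg C, 5% CO2. Luminescence read after 10 min with Amplite reagent.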

SMILES	activity change, positive = activation
O=C(Nc1ccc(Br)cn1)c1cccc(-c2cc3ccccc3oc2=O)c1	-13.3% (inactive)
O=C(N/N=C/c1cccc(F)c1)NC1CCCCC1	33% (inactive)
O=C(NNc1c2ccccc2nc2ccccc12)c1ccc(O)cc1	9.35% (inactive)
COc1ccc(-n2c(C)cc(C(=O)COc3ccc(C)nc3[N+](=O)[O-])c2C)cc1	-28.6% (inactive)
COc1cc(NC(=O)C(C)C)ccc1NC(=O)c1ccco1	-0.602% (inactive)
CS(=O)(=O)c1ccc2nc(NC(=O)c3ccco3)sc2c1	9.08% (inactive)
O=C(CNS(=O)(=O)c1cccc(Cl)c1)Nc1ccc(-c2nc3ccccc3s2)cc1	58.9% (inactive)
NC(=O)c1cc2ccc(O)cc2oc1=Nc1ccccc1	0.331% (inactive)
CCOC(=O)c1ccc(N2Cc3ccccc3C2=NC(=O)c2cccs2)cc1	40.9% (inactive)
Cc1ccnc(NC(=O)c2sc3cc(Cl)ccc3c2Cl)c1	3.29% (inactive)
Cc1ccc(-c2nnc(Oc3cccc(C)c3)c3ccccc23)cc1	37.7% (inactive)
CCOc1ccc2cc(C#N)c(SCC(=O)OC)nc2c1	90% (inactive)
CS(=O)(=O)n1nc(-c2ccc(Cl)cc2)nc1SCc1ccccc1	68.8% (inactive)
c1ccc(-c2nnc(-c3ccccn3)nc2NC2CCCCC2)cc1	-7.46% (inactive)
Cc1ccc(S(=O)(=O)CNC(=O)c2ccccc2)cc1	-19.2% (inactive)
O=[N+]([O-])c1cc(C(F)(F)F)ccc1NCCc1c[nH]c2ccccc12	-38.7% (inactive)
CC1(C)CC(=O)CC(=O)/C1=N\Nc1c(Cl)cc(Cl)cc1Cl	-30.2% (inactive)
Cc1cc(/C=N/Nc2ncnc(N)c2[N+](=O)[O-])c(C)n1-c1ccccc1	-65.8% (inactive)
Cn1c(CCN2CCCCC2)nc2cc(NC(=O)Nc3ccccc3)ccc21	-15.9% (inactive)
CN(Cc1ccccc1)c1ncnc2ccc(Br)cc12	-15.8% (inactive)

SMILES	activity change, positive = activation
Cc1ccc2nc(-c3ccc(NC(=O)COC(=O)c4cncc(Br)c4)cc3)sc2c1	-17.4% (inactive)
COC(=O)Cc1n[nH]c(=S)[nH]c1=O	-10.7% (inactive)
O=C(/C=C/Nc1ccccc1C(=O)O)c1cccs1	18% (inactive)
CCOC(=O)c1c(NC(=O)C2COc3ccccc3O2)sc2c1CCN(Cc1ccccc1)C2 (centres undefined)	7.72% (inactive)
Cc1ccc(S(=O)(=O)NCCOc2nc(N(C)C)nc(N3CCOCC3)n2)cc1	3.19% (inactive)
Cc1ccc(C(=O)c2cc([N+](=O)[O-])ccc2N2CCCCC2)cc1C	-48.2% (inactive)
COc1ccc(C(C#N)N2N=C(c3ccccc3)CC2c2ccccc2)cc1OC (centres undefined)	-24.4% (inactive)
CCCN1CCC(=NNC(=O)CSc2cc(C)c(Br)cc2C)CC1	-19.9% (inactive)
C1=C(CCNc2ncnc3nc[nH]c23)CCCC1	52.6% (inactive)
COc1ccc(-c2nsc3c(N4CCCC4)ncnc23)cc1	-13.9% (inactive)
N#C/C(=C/c1cccnc1)c1ccccc1	-42.3% (inactive)
COc1ccc(N2CCN(CC(=O)Nc3ccc(C)cc3)CC2)cc1	-7.99% (inactive)
Cc1cccc(N2CCN(S(=O)(=O)c3ccc4c(c3)CCC(=O)N4)CC2C)c1 (centres undefined)	-36.5% (inactive)
Cc1cc([N+](=O)[O-])ccc1NC(=O)/C=C/c1cccs1	-2.37% (inactive)
Cc1cccc2nc(CNc3ccc(F)cc3)cn12	-5.96% (inactive)
C=CCSC1=N/C(=C\c2cc(OCC)c(OC(C)=O)c([N+](=O)[O-])c2)C(=O)S1	-60.9% (inactive)
O=C(c1cccc(S(=O)(=O)NCc2ccc3c(c2)OCO3)c1)N1CCCC1	-10.3% (inactive)
COc1ccc(N2COC3c4cccc5cccc(c45)C32)cc1 (centres undefined)	472% (inactive)
CC(=O)c1cccc(NS(=O)(=O)N(C)C)c1	0.341% (inactive)
